# Measurements as given in PubChem BioAssay (EPA / NIEHS).
# Records with an inconclusive call do not appear. Calls of active or inactive are those of the source. The calls were made as follows, unless noted: active = hit-call score of the fitted dose curve at least 0.9, where 1 is the maximum; inactive = score below 0.9.
# Legend:
# [1] = CCTE_Harrill_HTTr_Viability_DMEM_6hr: (Pilot) CCTE's 6-hour Cell Viability Assessment for the High-Throughput Transcriptomics (HTTr) Platform, in MCF-7 cells cultured in DMEM + 10% fetal bovine serum, Harrill Lab (AID 2283973)
# Method in brief: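 Propidium iodide uptake imaged by high-content analysis after six hours of chemical treatment in an eight-concentration series. Cells: MCF-7 grown in DMEM with 10% fetal bovine serum; DMSO as baseline.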
# [2] = CCTE_Harrill_HTTr_Viability_DMEM_12hr: (Pilot) CCTE's 12-hour Cell Viability Assessment for the High-Throughput Transcriptomics (HTTr) Platform, in MCF-7 cells cultured in DMEM + 10% fetal bovine serum, Harrill Lab (AID 2283974)
# From the text: This is a cell-based assay that evaluates cell viability using high content imaging to evaluate membrane integrity using propidium iodide dye exclusion in a 384 well format.One of seven assay components measured from the CCTE_Harrill_HTTr_Viability assay. This was part of a pilot experiment. This is a cell-based assay that evaluates cell viability in MCF-7 cells cultured in DMEM + 10% fetal bovine serum. High content imaging is used to evaluate membrane integrity using propidium iodide dye exclusion. Measurements are taken at 12 hours after chemical dosing in 384-well format.The assay component endpoint CCTE_Harrill_HTTr_Viability_DMEM_12hr was analyzed with bidirectional fitting relation to DMSO as the negative control and baseline of activity. Using a type of viability reporter to understand changes in cytotoxicity, gain-of-signal activity can be used to evaluate membrane integrity using propidium iodide dye exclusion. To generalize the intended target to other relatable targets, this assay endpoint is annotated to cell cycle, where the subfamily is cytotoxicity.
# Chemicals were tested in MCF7 cells in an eight point dilution series with a twelve hour exposure duration.
# [3] = CCTE_Harrill_HTTr_Viability_DMEM_24hr: (Pilot) CCTE's 24-hour Cell Viability Assessment for the High-Throughput Transcriptomics (HTTr) Platform, in MCF-7 cells cultured in DMEM + 10% fetal bovine serum, Harrill Lab (AID 2283975)
# Method in brief: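 Pilot study: propidium iodide dye exclusion, imaged by high content microscopy, after 24 h compound exposure (eight concentrations) in MCF-7 cultured in DMEM + 10% fetal bovine serum; DMSO served as negative control and baseline.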
# [4] = CCTE_Harrill_HTTr_Viability_PRF_DMEM_6hr: (Pilot) CCTE's 6-hour Cell Viability Assessment for the High-Throughput Transcriptomics (HTTr) Platform, in MCF-7 cells cultured phenol red-free DMEM + 10% charcoal-stripped fetal bovine serum, Harrill Lab (AID 2283976)
# From the text: This is a cell-based assay that evaluates cell viability using high content imaging to evaluate membrane integrity using propidium iodide dye exclusion in a 384 well format.One of seven assay components measured from the CCTE_Harrill_HTTr_Viability assay. This was part of a pilot experiment. This is a cell-based assay that evaluates cell viability in MCF-7 cells cultured in phenol red-free DMEM + 10% charcoal-stripped fetal bovine serum. High content imaging is used to evaluate membrane integrity using propidium iodide dye exclusion. Measurements are taken at 6 hours after chemical dosing in 384-well format.The assay component endpoint CCTE_Harrill_HTTr_Viability_PRF_DMEM_6hr was analyzed with bidirectional fitting relation to DMSO as the negative control and baseline of activity. Using a type of viability reporter to understand changes in cytotoxicity, gain-of-signal activity can be used to evaluate membrane integrity using propidium iodide dye exclusion. To generalize the intended target to other relatable targets, this assay endpoint is annotated to cell cycle, where the subfamily is cytotoxicity.
# Chemicals were tested in MCF7 cells in an eight point dilution series with a six hour exposure duration.
# [5] = CCTE_Harrill_HTTr_Viability_PRF_DMEM_12hr: (Pilot) CCTE's 12-hour Cell Viability Assessment for the High-Throughput Transcriptomics (HTTr) Platform, in MCF-7 cells cultured in phenol red-free DMEM + 10% charcoal-stripped fetal bovine serum, Harrill Lab (AID 2283977)
# Method in brief: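 Membrane integrity was scored via propidium iodide dye exclusion imaging, fitted in both directions relative to DMSO. Compounds ran as eight-point dilutions for 12 hours on MCF-7 grown in phenol red-free DMEM plus 10% charcoal-stripped serum.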
# [6] = CCTE_Harrill_HTTr_Viability_PRF_DMEM_24hr: (Pilot) CCTE's 24-hour Cell Viability Assessment for the High-Throughput Transcriptomics (HTTr) Platform, in MCF-7 cells cultured in phenol red-free DMEM + 10% charcoal-stripped fetal bovine serum, Harrill Lab (AID 2283980)
# Method in brief: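 Propidium iodide exclusion imaged at 24 h after dosing scores viability; cells were MCF-7 grown in phenol red-free DMEM plus 10% charcoal-stripped serum, tested in eight concentrations, fitted in both directions against DMSO.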
# [7] = CCTE_Harrill_HTTr_Apoptosis_DMEM_6hr: (Pilot) CCTE's 6-hour Apoptosis Assessment for the High-Throughput Transcriptomics (HTTr) Platform, in MCF-7 cells cultured in DMEM + 10% fetal bovine serum, Harrill Lab (AID 2283981)
# Method in brief: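 MCF-7 cells grown in DMEM + 10% FBS were exposed for 6 hours to an eight-point dilution series. CellEvent Caspase 3/7 Green signal was imaged; activity fitted bidirectionally against DMSO.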
# [8] = CCTE_Harrill_HTTr_Apoptosis_DMEM_12hr: (Pilot) CCTE's 12-hour Apoptosis Assessment for the High-Throughput Transcriptomics (HTTr) Platform, in MCF-7 cells cultured in DMEM + 10% fetal bovine serum, Harrill Lab (AID 2283982)
# Method in brief: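 Caspase-3/7 activity was measured by high-content imaging (CellEvent Caspase 3/7 Green) after a 12-hour exposure of MCF-7 cells grown in DMEM with 10% FBS. Eight-point concentration series, fitted bidirectionally against vehicle.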
# [9] = target: Retinoic acid receptor RXR-alpha (Homo sapiens) (UniProt P19793); test: TOX21_TR_RXR_BLA_Antagonist_Followup_ratio: Tox21 Thyroid Hormone Receptor beta Retinoid X Receptor alpha (RXRa) Antagonism Beta-lactamase (BLA) Follow-Up Assay, Ratio (AID 2283972; active = hit-call score of the fitted dose curve at least 0.9, where 1 is the maximum)
# Chain of Retinoic acid receptor RXR-alpha (Homo sapiens) (P19793 whole entry, looked up, the tested form may be a part): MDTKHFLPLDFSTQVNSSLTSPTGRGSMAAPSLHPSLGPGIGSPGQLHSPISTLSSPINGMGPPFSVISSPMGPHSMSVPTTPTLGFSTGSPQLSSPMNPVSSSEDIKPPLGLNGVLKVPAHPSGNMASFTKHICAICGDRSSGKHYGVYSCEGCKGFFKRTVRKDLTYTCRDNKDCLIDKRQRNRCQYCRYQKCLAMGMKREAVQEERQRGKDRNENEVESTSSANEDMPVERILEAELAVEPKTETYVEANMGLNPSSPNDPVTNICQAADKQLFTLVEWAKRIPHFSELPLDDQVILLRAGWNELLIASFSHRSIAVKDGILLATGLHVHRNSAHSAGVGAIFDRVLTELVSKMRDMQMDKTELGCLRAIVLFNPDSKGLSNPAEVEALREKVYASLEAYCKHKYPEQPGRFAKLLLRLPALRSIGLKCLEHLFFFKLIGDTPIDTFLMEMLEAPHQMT
# Method in brief: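 Antagonist mode used GAL4 UAS-driven beta-lactamase in HEK293T cells expressing RXRa, treated for 16 h with compound concentration series. Activity was taken from the blue/green (460:530 nm) ratio of cleaved to uncleaved substrate.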
# [10] = TOX21_TR_RXR_BLA_Antagonist_Followup_viability: Viability Assessment in the Tox21 Thyroid Hormone Receptor beta Retinoid X Receptor alpha (RXRa) Antagonism Beta-lactamase (BLA) Follow-Up Assay (AID 2283979; active = hit-call score of the fitted dose curve at least 0.9, where 1 is the maximum)
# Method in brief: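 RXRa-bla HEK293T cells (2,500/well, phenol red-free DMEM, 2% charcoal-stripped FBS) were attached 5 h, then exposed to compounds at 11 concentrations in triplicate for 16 h at 37C. Viability measured by CellTiter-Glo ATP luminescence, bidirectional fitting versus DMSO.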
SMILES,outcome [1],outcome [2],outcome [3],outcome [4],outcome [5],outcome [6],outcome [7],outcome [8],AC50 [6],AC50 [9],AC50 [10]
O=S(=O)(O)C(F)(F)C(F)(F)C(F)(F)C(F)(F)C(F)(F)C(F)(F)C(F)(F)C(F)(F)F,inactive,inactive,inactive,inactive,inactive,inactive,inactive,inactive,–,–,–
O=C(O)C(F)(F)C(F)(F)C(F)(F)C(F)(F)C(F)(F)C(F)(F)C(F)(F)F,inactive,inactive,inactive,inactive,inactive,inactive,inactive,inactive,–,–,–
CCCN(CCOc1c(Cl)cc(Cl)cc1Cl)C(=O)n1ccnc1,inactive,inactive,inactive,inactive,inactive,–,inactive,inactive,9.92 µM (active),–,–
CC1(c2ccc(Oc3ccccc3)cc2)OC(=O)N(Nc2ccccc2)C1=O (stereo unspecified),–,–,–,–,–,–,–,–,–,28.9 µM (active),38.5 µM (active)
